Data as given in PubChem BioAssay AID463173 (ICCB-Longwood Screening Facility, Harvard Medical School, 2010).
Among all 52,000 compounds or so, about 1,700 (3.3%) were called active. Cut-off read from the data, not from the text of the source: active = survival mostly below about 52% (no sharp cut-off); inactive = mostly above about 56%. The sample as a whole holds a higher share of actives than the screen did.

The compounds below were run on Wild type (assay: growth inhibition of S. aureus wild type versus tarO mutant, primary screen, teichoic acid synthesis inhibitors, RN4220, OD600 (AID 463173)). Conditions: S. aureus RN4220 wild type/DeltatarO growth, OD600, 18 h, active compounds read low, screened at 18.75 µg/mL (by protocol).

Q: How did the survival turn out when `Cc1nc(C)c(CC(=O)O)c(=O)[nH]1` was run?
A: Its survival is 112% (inactive).

Q: For `COc1ccc(N(CC(=O)N2CCN(c3cccc(Cl)c3)CC2)S(=O)(=O)c2c(C)noc2C)cc1`, which survival is on record?
A: Its survival is 84% (inactive).

Q: How did the survival turn out when `CCC1CCCCN1C(=O)c1sc(-n2nc(C)c(Cc3ccccc3)c2C)nc1C` (configuration not stated) was run?
A: Its survival is 72% (inactive).

Q: `Oc1ccccc1-c1nc(/C=C/c2ccc(F)cc2)nn1-c1ccccc1` was tested. Which survival did it give?
A: Its survival is 34% (inactive).

Q: How did the survival turn out when `CCCC(=O)c1cc(F)c(N2CCOCC2)cc1C` was run?
A: The survival was 121% (inactive).

Q: Which survival does the source give for `CSc1nc2sc3c(c2c(=O)n1Cc1ccccc1)CCC(C(C)(C)C)C3` (configuration not stated) here?
A: The survival was 113% (inactive).

Q: For `COc1ccc(-c2cc(C(=O)Oc3ccc(C)cc3)c3ccccc3n2)cc1`, which survival is on record?
A: Its survival is 4% (active).

Q: For `CCCCCSc1nnc(-c2ccc(Br)cc2)o1`, which survival is on record?
A: The survival was -1% (active).

Q: `COc1ccc(Cl)cc1NC(=O)NCCn1c(=O)oc2ccc(C)cc21` was tested. Which survival did it give?
A: The survival was 62% (inactive).

Q: With `CCOc1ccc(NC(=O)Cn2nnc(C(=O)NCc3cccs3)c2N)cc1` as the compound, how does the survival read?
A: The survival was 97% (inactive).

Q: Which survival does the source give for `O=C(Cn1c(-c2cccs2)cc2ccccc21)NCc1ccccc1Br` here?
A: Its survival is 120% (inactive).

Q: `COc1ccc(S(=O)(=O)c2cc3cc(C(C)(C)C)cc(O)c3oc2=O)cc1` was tested. Which survival did it give?
A: Its survival is 10% (active).

Q: `CCOc1ccc(NC(=O)c2c(NC(=O)Cc3ccccc3)sc3c2CCCC3)cc1` was tested. Which survival did it give?
A: The survival was 69% (inactive).

Q: Which survival does the source give for `O=C(c1ccco1)n1nc(-c2ccc(Cl)cc2)nc1NCc1ccc(F)cc1` here?
A: Its survival is 70% (inactive).

Q: Which survival does the source give for `Cc1ccc(Cn2cc(C(=O)c3ccc(C)cc3)c(=O)c3ccc(C)nc32)cc1` here?
A: The survival was 20% (active).

Q: `Cc1ccc(-n2c(=O)c3cccnc3n2CC(=O)Nc2ccc(C)cc2Cl)cc1` was tested. Which survival did it give?
A: The survival was 113% (inactive).

Q: With `CCOc1ccc(NC(=O)CSc2ncc3c(n2)-c2ccccc2N(C)S3(=O)=O)cc1` as the compound, how does the survival read?
A: The survival was 78% (inactive).

Q: Which survival does the source give for `Cc1ccc(CNC(=O)c2ccc3oc(=O)n(Cc4ccccc4)c3c2)cc1` here?
A: Its survival is 57% (inactive).

Q: Which survival does the source give for `COC(=O)c1ccc([C@@H]2Nc3c(OC)ccc(C)c3[C@@H]3C=CC[C@@H]32)cc1` here?
A: Its survival is 77% (inactive).

Q: How did the survival turn out when `Cc1ccc(CNC(=O)CCC(=O)N2Cc3ccccc3Oc3ncccc32)cc1` was run?
A: Its survival is 73% (inactive).

Q: How did the survival turn out when `COc1cc(NC(=O)CSc2nc3ncccc3o2)cc(OC)c1` was run?
A: Its survival is 57% (inactive).

Q: `COc1cc(C(=O)N(Cc2cccnc2)c2nc3cc(C)c(C)cc3s2)cc(OC)c1OC` was tested. Which survival did it give?
A: The survival was 22% (inactive).

Q: How did the survival turn out when `COc1ccc2c(c1)c1c(c(=O)n(-c3ccccc3C)c(=O)n1CC(N)=O)n2C` was run?
A: The survival was 82% (inactive).

Q: With `CCOc1ccc(-c2cc(NC(=O)Nc3ccc(Cl)cc3)c(C(=O)OC)s2)cc1` as the compound, how does the survival read?
A: The survival was 88% (inactive).

Q: With `O=C(CCC(=O)N1CCOc2ccccc21)NCc1cccs1` as the compound, how does the survival read?
A: Its survival is 83% (inactive).

Q: Which survival does the source give for `O=C(CN1C(=O)C2(SCC(=O)N2c2cccc(F)c2)c2ccccc21)NCc1ccccc1Cl` (configuration not stated) here?
A: The survival was 80% (inactive).

Q: For `CC(=O)Nc1ccc(Nc2c3c(c(C#N)c4nc5ccccc5n24)CCC3)cc1`, which survival is on record?
A: Its survival is 100% (inactive).

Q: How did the survival turn out when `Cc1ccc(C(=O)N/C(=C/c2ccco2)C(=O)Nc2nccs2)cc1` was run?
A: Its survival is 81% (inactive).

Q: Which survival does the source give for `Cc1cccn2c(=O)cc(CSc3nnc(NC(=O)COc4ccccc4)s3)nc12` here?
A: Its survival is 71% (inactive).

Q: `CCN(CC)c1ccc(CN(C(=O)c2cc(=O)c3ccccc3o2)C2CCS(=O)(=O)C2)cc1` (configuration not stated) was tested. Which survival did it give?
A: Its survival is 76% (inactive).

Q: With `CC(C)(C)c1ccc(Cn2c(Cc3ccccc3)nc3ccccc32)cc1` as the compound, how does the survival read?
A: The survival was -1% (active).

Q: How did the survival turn out when `Cc1ccc2nc(-c3cccc(NC(=O)c4ccc(Br)o4)c3)oc2c1` was run?
A: Its survival is 7% (active).

Q: Which survival does the source give for `Cc1c(C(=O)Nc2cccc(-c3nc4ccccc4s3)c2)oc2ccccc12` here?
A: The survival was 98% (inactive).

Q: With `Cc1cc(=O)n(Cc2ccccc2)c2c1c(C)nn2C` as the compound, how does the survival read?
A: The survival was -3% (active).

Q: With `Cc1ccccc1Cn1c(CN2CCC(C(=O)NCCc3ccccc3)CC2)cc2ccccc21` as the compound, how does the survival read?
A: Its survival is 110% (inactive).

Q: For `CCC1CCCCN1C(=O)Cn1c(=O)cc(C(F)(F)F)c2c(C)nn(C)c21` (configuration not stated), which survival is on record?
A: Its survival is 68% (inactive).

Q: Which survival does the source give for `Cc1cccc(N2CCN(S(=O)(=O)c3ccc4c(c3)CCCN4C(=O)C3CCC3)CC2)c1C` here?
A: Its survival is 86% (inactive).

Q: For `CCN1CCN(c2c(S(=O)(=O)c3ccc(Cl)cc3)cnc3ccccc23)CC1`, which survival is on record?
A: Its survival is 82% (inactive).

Q: With `COc1ccccc1C(=O)Nc1ccccc1C(=O)OCc1cc(=O)n2ccsc2n1` as the compound, how does the survival read?
A: The survival was -6% (active).

Q: How did the survival turn out when `COc1ccc(-c2nc(CSCC(=O)N3CCN(c4ccccc4F)CC3)c(C)o2)cc1` was run?
A: The survival was 24% (inactive).

Q: For `CN1CCN(CCCNC(=O)c2cnn(-c3ccc(F)cc3)c2-n2cccc2)CC1`, which survival is on record?
A: The survival was 84% (inactive).

Q: Which survival does the source give for `Cc1oc(-c2cccc(Cl)c2)nc1CSCC(=O)NCc1ccccc1Cl` here?
A: The survival was -1% (active).

Q: Which survival does the source give for `CCC(=O)Oc1c(Sc2ccc(Cl)cc2)c(C)nn1C(C)(C)C` here?
A: The survival was 60% (inactive).

Q: `Cc1ccc2[nH]c(=O)c3cc(C(=O)N(CCCOC(C)C)Cc4ccco4)sc3c2c1` was tested. Which survival did it give?
A: Its survival is 71% (inactive).

Q: With `Cc1cn2c(=O)cc(COC(=O)c3ccc(NC(=O)COc4ccccc4F)cc3)nc2s1` as the compound, how does the survival read?
A: Its survival is 85% (inactive).

Q: `Cc1ccc(C)c(CSc2nnc(C)n3c2cc2sccc23)c1` was tested. Which survival did it give?
A: The survival was 65% (inactive).

Q: Which survival does the source give for `CCN(CC(O)COc1ccc(OCC(O)CN(CC)C2CCCCC2)cc1)C1CCCCC1` (configuration not stated) here?
A: Its survival is 109% (inactive).

Q: Which survival does the source give for `COCCn1c(SCC(=O)c2ccccc2)nc2cc(C(=O)NC3CCCC3)ccc2c1=O` here?
A: Its survival is 76% (inactive).

Q: `COc1c(Cl)cc(Cl)cc1C(=O)Nc1cccc(-c2nc3ccccc3o2)c1C` was tested. Which survival did it give?
A: Its survival is 125% (inactive).

Q: Which survival does the source give for `COc1ccc(C)c(N2C(=O)CC(N3CCN(c4ccc(F)cc4)CC3)C2=O)c1` (configuration not stated) here?
A: The survival was 109% (inactive).

Q: For `CCn1c2ccccc2c2cc(CN3CCN(Cc4ccccc4F)CC3)ccc21`, which survival is on record?
A: The survival was 4% (active).

Q: For `CC(C)OCCCNC(=O)Cc1ccc(NC(=O)N2CCCCc3ccccc32)cc1`, which survival is on record?
A: Its survival is 77% (inactive).

Q: With `O=C(C1CCN(S(=O)(=O)c2ccccc2)CC1)N1CCCCC1` as the compound, how does the survival read?
A: Its survival is 96% (inactive).

Q: `COc1cccc(OCc2nc3ccccc3n2CCOc2ccc(C)cc2)c1` was tested. Which survival did it give?
A: The survival was 62% (inactive).

Q: Which survival does the source give for `Cc1cccc(NC(=O)c2ccc(F)c(S(=O)(=O)N3CCC4(CC3)OCCO4)c2)c1` here?
A: Its survival is 71% (inactive).

Q: For `Cc1ccc(NC(=O)Nc2ccc3nc(N4CCN(C)CC4)cc(C)c3c2)cc1C`, which survival is on record?
A: The survival was 73% (inactive).

Q: For `Cc1ccc(CN2C(=O)c3ccccc3Sc3ccc(C(=O)NCc4ccco4)cc32)cc1`, which survival is on record?
A: The survival was 55% (inactive).

Q: How did the survival turn out when `CCCNC(=O)CCSc1nc(-c2ccc3c(c2)OCO3)cc(C(F)(F)F)n1` was run?
A: Its survival is 84% (inactive).

Q: Which survival does the source give for `CCN(CC)C(=O)c1sc(NC(=O)C2c3ccccc3Oc3ccccc32)c(C(=O)OC(C)C)c1C` here?
A: The survival was 8% (active).

Q: For `COC(=O)c1c(NC(=O)COc2c(C)ccc(C)c2C)sc2c1CCC(C)C2` (configuration not stated), which survival is on record?
A: Its survival is 11% (active).

Q: Which survival does the source give for `Cc1cc(C)n(-c2nc3cc(Cl)ccc3nc2N2CCN(c3ccccc3F)CC2)n1` here?
A: The survival was 68% (inactive).

Q: Which survival does the source give for `Cc1ccc(NC(=O)C2(c3cccs3)CCOCC2)cc1Cl` here?
A: Its survival is 75% (inactive).
